ATG4B inhibitor: ATG4B protease inhibitors, primary screen, biochemical, fluorescence, uHTS; Cysteine protease ATG4B (Homo sapiens), Q9Y4P1; ATG4B cleavage of LC3-PLA2, NBD-HPC fluorescence, 1 h; inhibition, % at 8.33 µM; 340,000 tested, 0.51% active; AID 504462, 2011; in the data active = inhibition above about 40%
Target sequence (Q9Y4P1 whole entry, looked up): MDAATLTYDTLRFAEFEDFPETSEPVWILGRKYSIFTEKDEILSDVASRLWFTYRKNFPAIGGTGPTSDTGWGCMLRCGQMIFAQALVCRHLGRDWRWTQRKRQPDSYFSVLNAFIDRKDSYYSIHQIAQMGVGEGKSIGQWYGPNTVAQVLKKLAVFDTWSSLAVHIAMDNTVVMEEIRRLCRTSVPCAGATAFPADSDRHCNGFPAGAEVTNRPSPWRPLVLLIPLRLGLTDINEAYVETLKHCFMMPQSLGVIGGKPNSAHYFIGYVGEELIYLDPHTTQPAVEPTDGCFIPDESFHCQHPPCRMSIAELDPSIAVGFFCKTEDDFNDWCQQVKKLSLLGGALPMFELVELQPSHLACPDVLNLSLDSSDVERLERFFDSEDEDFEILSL
DAGLB inhibitor: DAGLB lipase inhibitors, primary screen, biochemical, fluorescence, HTS; HEK293T DAGLB membrane lysate, EnzChek fluorogenic substrate; inhibition, % at 5.17 µM; 340,000 tested, 0.059% active; AID 504411, 2011; in the data active = inhibition above about 34%
PAFAH1B2 FP inh: PAFAH1B2 enzyme inhibitors, primary screen, biochemical, fluorescence polarization, human | 340,000 tested, 1.2% active | recombinant PAFAH1B2, FP-rhodamine activity probe | AID 492953, 2010 | Platelet-activating factor acetylhydrolase IB subunit alpha2 (Homo sapiens), P68402 | inhibition, % at 3.39 µM;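 active = inhibition above the mean of all tested compounds plus 3 SD, cut at about 24% in these data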
pPAFAH FP inh: pPAFAH enzyme inhibitors, primary screen, biochemical, fluorescence polarization, human; Platelet-activating factor acetylhydrolase (Homo sapiens), Q13093; recombinant pPAFAH, FP-rhodamine probe fluorescence polarization; inhibition, % at 3.39 µM; 330,000 tested, 1.5% active; AID 463082, 2010;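 active = inhibition above the mean inhibition across the screen plus 3 SD, cut at about 25% in these data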;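 also: inhibitors block binding of the rhodamine activity-based probe so polarization drops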
PAFAH1B3 inh: PAFAH1B3 enzyme inhibitors, primary screen, biochemical, fluorescence polarization, human; Platelet-activating factor acetylhydrolase IB subunit alpha1 (Homo sapiens), Q15102; recombinant PAFAH1B3, FP-rhodamine probe; inhibition, % at 3.39 µM; 340,000 tested, 0.28% active; AID 492972, 2010;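 active = inhibition above the screen-wide average of all tested compounds plus 3 SD, cut at about 25% in these data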
Target sequence (Q15102 whole entry, looked up): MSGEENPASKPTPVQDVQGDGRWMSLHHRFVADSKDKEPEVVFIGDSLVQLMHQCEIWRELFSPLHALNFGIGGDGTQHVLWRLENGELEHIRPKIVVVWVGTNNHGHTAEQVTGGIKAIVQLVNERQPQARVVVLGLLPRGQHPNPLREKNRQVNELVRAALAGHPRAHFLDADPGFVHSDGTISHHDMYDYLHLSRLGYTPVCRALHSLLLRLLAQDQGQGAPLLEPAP
PAFAH2 FP inh: PAFAH2 enzyme inhibitors, primary screen, biochemical, fluorescence polarization, human. Platelet-activating factor acetylhydrolase 2, cytoplasmic (Homo sapiens), Q99487. recombinant PAFAH2, FP-rhodamine activity probe. inhibition, % at 3.39 µM. 340,000 tested, 0.99% active;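 active = inhibition above the mean over all tested compounds plus 3 SD, cut at about 30% in these data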;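 also: inhibitors block probe labeling of enzyme so polarization drops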
Each line names hits and unclear results; the compound was inactive in the other large screens. Only some compounds are listed: those with a hit (about 3% of all), similar ones and a draw of the others.

CCCCC(=O)NC(NC(=S)N1CCCCCC1)C(Cl)(Cl)Cl (stereo not drawn)	none
COc1cc2nc(CN3C(=O)c4ccccc4C3=O)oc(=O)c2cc1OC	none
CCOCCCN(C)C1CCN(S(=O)(=O)c2csc(C(N)=O)c2)CC1	none
CCC(=O)OCC(=O)Nc1cc(C)c(C)cc1[N+](=O)[O-]	none
Cc1ccc(OCC(=O)Nc2ccc(NC(=O)c3ccccc3)c(C)c2)cc1	none (no result: pPAFAH FP inh)
N#Cc1ccc(S(=O)(=O)N2CCc3[nH]c4ccc(F)cc4c3C2)cc1	PAFAH1B2 FP inh 38
C=C(C)[C@H]1CC=C(C)C(=O)C1	none
O=C(O)c1ccc2c(c1)C(=O)/C(=C/c1ccccc1)C2=O	pPAFAH FP inh 27, PAFAH1B3 inh 39
O=[N+]([O-])c1ccc(S(=O)(=O)N/N=C/c2ccsc2)cc1	none (no result: pPAFAH FP inh)
COc1cc(Cl)c(C)cc1NC(=O)COC(=O)CCc1nc2ccccc2c(=O)[nH]1	none
O=S(=O)(c1ccc2[nH]c3c(c2c1)CCCC3)N1CCCCC1	none
Nn1c(COc2cccc(Br)c2)nnc1SCC(=O)NCC1CCCO1 (stereo not drawn)	none
Nc1ccc2c(c1)C(=O)c1ccccc1-2	none
O=C(N1CCOCC1)C1(c2ccccc2)CCCCC1	PAFAH1B2 FP inh 28
CN1CCN(CC/C=C2/c3ccccc3Sc3ccc(S(=O)(=O)N(C)C)cc32)CC1	pPAFAH FP inh 24.9
COc1ccc(C)cc1N=Nc1ccc(O)c2ncccc12	none (no result: pPAFAH FP inh)
CN(CC(=O)Nc1ccccc1Cl)C(=O)COC(=O)c1ccc([N+](=O)[O-])s1	PAFAH1B3 inh 48, PAFAH2 FP inh 34
O=C(c1ccc(CS(=O)(=O)Cc2ccc(Cl)cc2)o1)N1CCCC1	pPAFAH FP inh 26
Cc1cc(NC(=O)CCC(=O)N(c2ccccc2C)C(C(=O)NC2CCCC2)c2ccccc2)no1 (stereo not drawn)	none
CCN(CC)C(=S)Nc1ccc2nc3n(c(=O)c2c1)CCCCC3	none
O=C(CNS(=O)(=O)c1ccccc1)NCC(=O)OCc1ccc(Br)cc1	PAFAH1B2 FP inh 45
Cc1cc(C(=O)COc2cccc3cccnc23)c(C)n1C	pPAFAH FP inh 26
NC(=O)C1CC(=O)N(c2ccc(OCc3ccc(Cl)cc3)cc2)C1 (stereo not drawn)	PAFAH1B2 FP inh 28
O=S(=O)(NCC(c1ccc2c(c1)OCO2)N1CCOCC1)c1ccc(Br)cc1 (stereo not drawn)	PAFAH1B2 FP inh 25
CC(=O)Nc1cc(NC(C)=O)cc(C(=O)NCC2(N3CCOCC3)CCCCC2)c1	none (no result: pPAFAH FP inh)
Cc1ccc(SCCC(=O)Nc2ccccc2Br)cc1	PAFAH1B2 FP inh 26
CCOC(=O)c1c(-c2ccccc2)csc1/N=C/C1C(=O)CCCC1=O	none
CCOC(=O)c1cc(-c2ccc(OC)cc2)nn1-c1ccc(C(=O)O)cc1	pPAFAH FP inh 30.7
CNC(=O)c1cccc(NC(=O)c2cc(-c3ccccc3)nc3c2cnn3C(C)C)c1	none
Nc1ncc(N=Nc2cc(C(=O)O)ccc2Cl)s1	pPAFAH FP inh 26
CC1=CC(=O)c2c(O)ccc(O)c2C1=O	pPAFAH FP inh 70 (no result: ATG4B inhibitor, DAGLB inhibitor, PAFAH1B2 FP inh, PAFAH1B3 inh, PAFAH2 FP inh)
Cc1c(CCCl)c(Cl)n2c(nc3ccccc32)c1C#N	none (no result: pPAFAH FP inh)
CN(C)S(=O)(=O)c1cccc(NC(=O)CN2C(=O)NC3(CCc4ccccc4C3)C2=O)c1 (stereo not drawn)	none
O=C1C=C(N2CCN(c3ccccn3)CC2)C(=O)c2c(O)ccc(O)c21	none (no result: pPAFAH FP inh)
COc1ccc(N=Nc2ccc(O)c3ncccc23)cc1	pPAFAH FP inh 30.9
COc1cc(C[C@@H]2C(=O)OC[C@H]2Cc2ccc(OC)c(OC)c2)ccc1O	none
Cc1ccc(-c2cc(=O)c3cc(F)ccc3[nH]2)cc1	none
C#CCOCCOCCOCCNc1nc(N2CCN(C(=O)CCCCCCCCCCNC(=O)[C@H](CCCCN)n3cc(C[C@@H](C)CC)nn3)CC2)nc(N2CCN(C(=O)CCCCCCCCCCNC(=O)[C@@H]([C@H](C)O)n3cc(C)nn3)CC2)n1	ATG4B inhibitor 53
CCc1cc2cc(C)ccc2nc1SCC(=O)NC1CCCC1	pPAFAH FP inh 30
COc1cccc2c1C(=O)c1c(O)c3c(c(O)c1C2=O)CC(O)(C(C)=O)CC3OC1CC(O)C(O)C(C)O1 (stereo not drawn)	PAFAH1B2 FP inh 65, PAFAH1B3 inh 52, PAFAH2 FP inh 68 (no result: pPAFAH FP inh)
COCc1[nH]nc2c1C(c1ccc(OC)cc1)C(C#N)=C(N)O2 (stereo not drawn)	none
NC(=S)N/N=C/c1ccc(-c2ccc(SC(F)F)cc2)o1	pPAFAH FP inh 27
Cc1ccccc1NC(=O)/C(C#N)=C\c1cccnc1	none
O=C(CCn1c(=O)[nH]c2ccccc2c1=O)N1CCN(c2cccc(C(F)(F)F)c2)CC1	PAFAH1B2 FP inh 31
Cc1c(C)c2c(OCC(=O)N[C@@H](CC(C)C)C(=O)O)cc3c(c2oc1=O)CCC(C)(C)O3	PAFAH1B2 FP inh 44, PAFAH2 FP inh 75 (no result: pPAFAH FP inh)
Cc1nc(C)c(C(=O)Nc2nc3c(C)cccc3s2)o1	pPAFAH FP inh 30
COC(=O)C1=C(CSc2nc3c(cc2C#N)CN(C)CC3)OC(N)=C(C#N)C1c1ccccc1F (stereo not drawn)	pPAFAH FP inh 28
NS(=O)(=O)c1cc(C(=O)O)cc(N2CCCC2)c1Oc1ccccc1	PAFAH1B2 FP inh 29
CSc1ccc(C2C(C#N)=C(N)Oc3c2ccc(=O)c2c(C)oc(C)c32)cc1 (stereo not drawn)	pPAFAH FP inh 31
CCOC(=O)c1sc2cc([N+](=O)[O-])cc(SCC(=O)OC)c2c1N	pPAFAH FP inh 25
CCCCCOC(=O)c1ccc(OC(=O)c2cncc(Br)c2)cc1	none
Cc1nc2c(C(=O)NCCC3=CCCCC3)c[nH]n2c(=O)c1Cl	pPAFAH FP inh 28
Cc1nnc(N2CCC(C(=O)N3CCCCC3)CC2)c2nn(-c3ccc(Cl)cc3)c(C)c12	ATG4B inhibitor 53
Cc1ccc(C(=O)NCc2ccco2)cc1S(=O)(=O)Nc1cccc(C)c1C	pPAFAH FP inh 33.0
CC(Oc1ccc(Cl)cc1)C(=O)NNC(=S)NC(=O)c1ccco1 (stereo not drawn)	PAFAH1B2 FP inh 26
O=c1cc(-c2ccccc2)nc(SCc2ccc(Cl)cc2)[nH]1	PAFAH1B2 FP inh 24
CC1(c2ccc(Cl)cc2)NC(=S)N2C1NC(=S)N2c1ccccc1 (stereo not drawn)	PAFAH1B2 FP inh 35.0
Cc1ccc(Cn2cnc3c(cnn3C(C)(C)C)c2=O)cc1	none
